Measurements: the supplement of paper PMC10849652
The full data set covers some 8,800 targets. This sample favours those with a hit. About 0.5% of all pairs of compound and target were hits. A number with no mark means an inactive call.

UniProt Q9Y6C9, sequence (Q9Y6C9 whole entry, looked up): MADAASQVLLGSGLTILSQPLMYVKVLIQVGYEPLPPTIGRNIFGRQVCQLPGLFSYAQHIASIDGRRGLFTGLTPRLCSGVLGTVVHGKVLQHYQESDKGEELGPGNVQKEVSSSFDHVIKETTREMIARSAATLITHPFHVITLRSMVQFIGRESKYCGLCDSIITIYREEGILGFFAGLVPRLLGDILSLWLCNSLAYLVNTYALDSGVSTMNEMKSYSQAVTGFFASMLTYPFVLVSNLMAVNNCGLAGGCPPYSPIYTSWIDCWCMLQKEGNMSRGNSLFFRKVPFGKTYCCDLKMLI
UniProt Q9UDX5, sequence (Q9UDX5 whole entry, looked up): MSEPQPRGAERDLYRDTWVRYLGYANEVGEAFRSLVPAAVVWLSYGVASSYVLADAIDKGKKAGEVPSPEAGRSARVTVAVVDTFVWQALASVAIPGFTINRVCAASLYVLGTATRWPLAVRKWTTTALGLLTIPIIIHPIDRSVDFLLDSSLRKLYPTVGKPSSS
UniProt Q8TDX7, sequence (Q8TDX7 whole entry, looked up): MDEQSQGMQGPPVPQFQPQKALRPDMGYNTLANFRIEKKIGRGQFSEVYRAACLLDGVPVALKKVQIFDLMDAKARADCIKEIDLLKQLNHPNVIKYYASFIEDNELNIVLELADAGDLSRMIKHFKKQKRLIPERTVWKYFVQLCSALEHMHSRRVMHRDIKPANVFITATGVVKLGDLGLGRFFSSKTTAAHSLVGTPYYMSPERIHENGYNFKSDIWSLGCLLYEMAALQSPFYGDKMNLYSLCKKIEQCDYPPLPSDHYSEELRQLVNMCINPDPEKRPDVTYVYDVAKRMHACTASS
UniProt Q147X3, sequence (Q147X3 whole entry, looked up): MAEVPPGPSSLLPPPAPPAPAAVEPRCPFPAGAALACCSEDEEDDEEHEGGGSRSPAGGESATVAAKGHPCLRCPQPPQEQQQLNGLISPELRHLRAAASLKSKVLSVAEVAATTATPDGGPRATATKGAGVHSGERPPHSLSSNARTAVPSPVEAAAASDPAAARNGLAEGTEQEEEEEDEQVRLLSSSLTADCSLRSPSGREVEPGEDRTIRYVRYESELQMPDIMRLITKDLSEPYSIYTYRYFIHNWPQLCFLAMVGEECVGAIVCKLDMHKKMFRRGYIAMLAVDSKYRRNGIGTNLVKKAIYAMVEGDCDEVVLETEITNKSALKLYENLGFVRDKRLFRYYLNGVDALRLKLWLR
UniProt Q13153, sequence (Q13153 whole entry, looked up): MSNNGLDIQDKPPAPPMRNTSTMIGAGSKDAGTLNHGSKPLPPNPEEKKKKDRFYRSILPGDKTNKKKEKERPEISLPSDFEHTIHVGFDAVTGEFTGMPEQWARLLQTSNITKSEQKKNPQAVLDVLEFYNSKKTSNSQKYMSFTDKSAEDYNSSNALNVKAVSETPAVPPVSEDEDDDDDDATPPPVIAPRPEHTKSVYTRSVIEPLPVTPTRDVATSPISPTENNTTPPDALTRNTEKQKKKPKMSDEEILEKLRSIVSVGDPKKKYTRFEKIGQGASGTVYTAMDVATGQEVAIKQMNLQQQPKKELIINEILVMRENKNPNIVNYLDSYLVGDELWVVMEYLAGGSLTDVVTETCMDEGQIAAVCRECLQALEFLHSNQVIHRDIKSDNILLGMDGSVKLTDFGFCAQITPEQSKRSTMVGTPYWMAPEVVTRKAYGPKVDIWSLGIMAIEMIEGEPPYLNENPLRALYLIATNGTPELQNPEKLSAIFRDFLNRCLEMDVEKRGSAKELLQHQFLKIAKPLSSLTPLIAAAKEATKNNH
UniProt Q13469, sequence (Q13469 whole entry, looked up): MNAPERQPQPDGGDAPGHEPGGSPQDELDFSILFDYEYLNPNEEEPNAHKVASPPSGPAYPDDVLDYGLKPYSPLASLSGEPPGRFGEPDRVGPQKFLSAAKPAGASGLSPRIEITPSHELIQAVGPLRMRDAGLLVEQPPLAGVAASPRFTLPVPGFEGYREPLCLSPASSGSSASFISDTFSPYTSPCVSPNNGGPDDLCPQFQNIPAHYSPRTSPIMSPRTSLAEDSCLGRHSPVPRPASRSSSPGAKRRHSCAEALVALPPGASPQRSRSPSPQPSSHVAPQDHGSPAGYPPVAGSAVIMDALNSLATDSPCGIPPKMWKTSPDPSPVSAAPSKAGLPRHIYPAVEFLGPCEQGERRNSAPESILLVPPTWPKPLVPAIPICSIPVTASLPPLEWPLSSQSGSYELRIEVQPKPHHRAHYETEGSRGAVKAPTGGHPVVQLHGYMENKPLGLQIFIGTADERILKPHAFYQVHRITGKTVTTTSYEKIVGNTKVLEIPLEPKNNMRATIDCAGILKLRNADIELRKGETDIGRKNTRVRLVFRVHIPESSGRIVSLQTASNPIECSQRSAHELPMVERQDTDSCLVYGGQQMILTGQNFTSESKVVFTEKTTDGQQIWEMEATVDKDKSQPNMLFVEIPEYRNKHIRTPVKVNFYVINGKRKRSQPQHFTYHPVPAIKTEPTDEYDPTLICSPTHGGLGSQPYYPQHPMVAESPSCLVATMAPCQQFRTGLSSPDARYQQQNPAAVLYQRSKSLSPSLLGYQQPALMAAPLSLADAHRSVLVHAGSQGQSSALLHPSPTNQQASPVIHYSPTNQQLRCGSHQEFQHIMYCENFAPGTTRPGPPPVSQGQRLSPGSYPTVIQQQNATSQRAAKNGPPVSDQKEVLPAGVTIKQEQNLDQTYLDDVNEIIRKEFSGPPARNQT
UniProt O95644, sequence (O95644 whole entry, looked up): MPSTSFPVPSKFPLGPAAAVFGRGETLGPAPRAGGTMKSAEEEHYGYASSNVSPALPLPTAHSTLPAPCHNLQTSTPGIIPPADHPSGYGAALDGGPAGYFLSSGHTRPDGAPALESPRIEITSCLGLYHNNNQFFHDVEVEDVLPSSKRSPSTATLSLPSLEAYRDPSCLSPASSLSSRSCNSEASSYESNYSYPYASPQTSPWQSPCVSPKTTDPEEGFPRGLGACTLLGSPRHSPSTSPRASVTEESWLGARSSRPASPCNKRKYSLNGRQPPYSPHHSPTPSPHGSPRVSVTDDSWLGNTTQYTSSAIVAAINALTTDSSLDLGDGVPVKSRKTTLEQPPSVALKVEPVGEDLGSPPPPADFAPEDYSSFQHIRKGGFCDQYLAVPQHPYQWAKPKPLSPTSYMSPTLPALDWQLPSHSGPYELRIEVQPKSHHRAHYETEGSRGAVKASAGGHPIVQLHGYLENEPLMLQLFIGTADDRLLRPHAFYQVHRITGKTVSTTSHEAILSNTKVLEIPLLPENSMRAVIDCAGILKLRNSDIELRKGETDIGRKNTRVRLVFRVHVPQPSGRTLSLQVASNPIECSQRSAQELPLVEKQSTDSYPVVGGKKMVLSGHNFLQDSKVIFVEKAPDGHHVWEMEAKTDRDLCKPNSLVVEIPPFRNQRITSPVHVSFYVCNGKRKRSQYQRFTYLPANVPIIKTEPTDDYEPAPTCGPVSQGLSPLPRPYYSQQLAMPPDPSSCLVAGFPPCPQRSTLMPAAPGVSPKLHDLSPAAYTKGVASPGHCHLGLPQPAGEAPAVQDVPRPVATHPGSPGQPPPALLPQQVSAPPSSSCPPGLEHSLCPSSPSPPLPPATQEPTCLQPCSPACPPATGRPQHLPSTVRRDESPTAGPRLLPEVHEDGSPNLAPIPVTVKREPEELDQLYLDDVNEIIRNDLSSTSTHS
UniProt Q9Y314, sequence (Q9Y314 whole entry, looked up): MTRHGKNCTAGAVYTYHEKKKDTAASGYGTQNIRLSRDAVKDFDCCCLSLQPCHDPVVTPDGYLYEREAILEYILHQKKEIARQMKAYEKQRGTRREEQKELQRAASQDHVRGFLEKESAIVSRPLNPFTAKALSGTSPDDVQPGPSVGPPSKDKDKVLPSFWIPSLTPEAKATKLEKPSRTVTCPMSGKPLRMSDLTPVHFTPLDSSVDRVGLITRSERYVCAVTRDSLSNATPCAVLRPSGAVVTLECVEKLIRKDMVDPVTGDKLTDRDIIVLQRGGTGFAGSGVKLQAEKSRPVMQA
UniProt Q9Y5A7, sequence (Q9Y5A7 whole entry, looked up): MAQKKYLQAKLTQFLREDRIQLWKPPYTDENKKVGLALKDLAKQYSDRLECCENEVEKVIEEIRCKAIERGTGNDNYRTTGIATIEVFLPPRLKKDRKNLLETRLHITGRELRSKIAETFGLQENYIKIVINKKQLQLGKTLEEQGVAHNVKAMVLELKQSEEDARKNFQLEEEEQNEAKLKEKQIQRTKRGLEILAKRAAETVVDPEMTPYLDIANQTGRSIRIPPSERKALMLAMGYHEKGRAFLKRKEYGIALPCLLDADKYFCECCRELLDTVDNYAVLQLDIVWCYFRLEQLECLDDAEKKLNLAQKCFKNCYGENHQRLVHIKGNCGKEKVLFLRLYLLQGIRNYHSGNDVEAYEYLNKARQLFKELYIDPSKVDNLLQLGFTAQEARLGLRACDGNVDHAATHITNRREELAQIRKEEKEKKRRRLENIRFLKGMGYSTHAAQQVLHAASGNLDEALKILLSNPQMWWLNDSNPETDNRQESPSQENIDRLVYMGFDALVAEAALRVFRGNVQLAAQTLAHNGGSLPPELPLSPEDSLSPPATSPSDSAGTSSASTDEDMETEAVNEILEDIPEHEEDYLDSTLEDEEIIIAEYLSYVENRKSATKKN
UniProt Q9BXS6, sequence (Q9BXS6 whole entry, looked up): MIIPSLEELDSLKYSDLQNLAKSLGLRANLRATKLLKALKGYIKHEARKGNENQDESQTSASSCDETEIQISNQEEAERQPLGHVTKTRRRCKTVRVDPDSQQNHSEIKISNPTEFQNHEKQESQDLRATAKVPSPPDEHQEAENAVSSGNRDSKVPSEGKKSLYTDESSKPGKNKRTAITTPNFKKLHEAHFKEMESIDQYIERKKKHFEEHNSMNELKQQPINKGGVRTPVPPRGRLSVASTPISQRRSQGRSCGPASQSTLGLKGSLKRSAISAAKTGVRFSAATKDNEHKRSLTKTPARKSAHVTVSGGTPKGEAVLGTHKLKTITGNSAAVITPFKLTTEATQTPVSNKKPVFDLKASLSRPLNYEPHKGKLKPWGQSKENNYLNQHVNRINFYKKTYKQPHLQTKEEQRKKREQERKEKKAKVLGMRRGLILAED

These targets were tested with CC[C@@H]1C(=O)N(C)c2cnc(Nc3ccc(C(=O)N[C@H]4CC[C@H](N5CCN(CC6CC6)CC5)CC4)cc3OC)nc2N1C(C)C [volasertib] (assay: log2 fold change, soluble protein after heating vs DMSO (PISA); higher = thermal stabilisation; K562 lysate, 10 uM; active = over 0.2 and 3.5 SD of the protein, either way, in both replicates (recomputed)).
Method in brief: (§1)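 Log-two fold change in thermal stability relative to solvent controls is reported from duplicates. For each sample, crude K562 extract from dounce-homogenised pellets in PBS pH 7.4 with 1 mM MgCl2, at 1 mg/mL protein, was treated with 10 μM compound for 30 min. Aliquots heated for 3 min across 48°C-58°C were pooled, brought to 0.5% NP-40 at 4°C and cleared at 21,000xg for 90 min. The supernatant was quantified by TMTpro 16plex LC-MS/MS with channel sums equalised.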
With NUB1 (UniProt Q9Y5A7) the log2 fold change was -0.056. In the case of NAA30 (UniProt Q147X3), the log2 fold change is reported as 0.012. NUDT5 (UniProt Q9UKK9) was tested, and the log2 fold change was 0.015. In the case of NOSIP (UniProt Q9Y314), the log2 fold change is reported as -0.035. Work on MTFP1 (UniProt Q9UDX5) yielded a log2 fold change of 0.041. With NFATC1 (UniProt O95644) the log2 fold change was 0. MYOM1 (UniProt P52179) gave a log2 fold change of 0.123. Work on MTCH2 (UniProt Q9Y6C9) yielded a log2 fold change of 0.05. With PAK1 (UniProt Q13153) the log2 fold change was 0.023. Target NFATC2 (UniProt Q13469) has a log2 fold change of -0.069. For NOC2L (UniProt Q9Y3T9), the log2 fold change was -0.035. NEK7 (UniProt Q8TDX7) gave a log2 fold change of -0.091.

What follows are targets tested with CCn1c(C(=O)N(C2CC2)C2CC2)cc2c3c(ncn3C)c(Nc3cc(C)n(C)n3)nc21 in the same assay as above.
Method in brief: as §1
ORC2 (UniProt Q13416) gave a log2 fold change of 0.002. NIPSNAP3A (UniProt Q9UFN0) showed a log2 fold change of -0.024. For N6AMT1 (UniProt Q9Y5N5), the log2 fold change was 0.006. OTUD7B (UniProt Q6GQQ9) gave a log2 fold change of 0.018. Work on MSH2 (UniProt P43246) yielded a log2 fold change of 0.038. For MRPL53 (UniProt Q96EL3), the log2 fold change was -0.017. NFKBIE (UniProt O00221) showed a log2 fold change of -0.024. Target NCAPH2 (UniProt Q6IBW4) has a log2 fold change of -0.014. Target MRPS18A isoform 2 (UniProt Q9NVS2) has a log2 fold change of -0.04. NOB1 (UniProt Q9ULX3) gave a log2 fold change of -0.003. NCAPG2 (UniProt Q86XI2) gave a log2 fold change of 0.025. In the case of NUMB (UniProt P49757), the log2 fold change is reported as 0.008. OARD1 (UniProt Q9Y530) gave a log2 fold change of 0.022. NF1 (UniProt P21359) was tested, and the log2 fold change was 0.031. NTMT1 (UniProt Q9BV86) gave a log2 fold change of 0.015. In the case of MYD88 isoform 6 (UniProt Q99836), the log2 fold change is reported as 0.022. NUSAP1 (UniProt Q9BXS6) showed a log2 fold change of -0.009. With MVB12A (UniProt Q96EY5) the log2 fold change was 0.03. NAT1 (UniProt P18440) showed a log2 fold change of -0.012. Target MSH3 (UniProt P20585) has a log2 fold change of -0.034. NCK1 (UniProt P16333) gave a log2 fold change of -0.025. With NGLY1 (UniProt Q96IV0) the log2 fold change was 0.002. With NOA1 (UniProt Q8NC60) the log2 fold change was -0.083. With NUB1 (UniProt Q9Y5A7) the log2 fold change was 0. NAA30 (UniProt Q147X3) was tested, and the log2 fold change was -0.058. NUDT5 (UniProt Q9UKK9) showed a log2 fold change of -0.054. Work on NOSIP (UniProt Q9Y314) yielded a log2 fold change of -0.005. MTFP1 (UniProt Q9UDX5) was tested, and the log2 fold change was 0.061. With NFATC1 (UniProt O95644) the log2 fold change was 0.007. MYOM1 (UniProt P52179) gave a log2 fold change of -0.356. Target MTCH2 (UniProt Q9Y6C9) has a log2 fold change of -0.012. With PAK1 (UniProt Q13153) the log2 fold change was -0.011. With NFATC2 (UniProt Q13469) the log2 fold change was -0.006. NOC2L (UniProt Q9Y3T9) gave a log2 fold change of 0.006. In the case of NEK7 (UniProt Q8TDX7), the log2 fold change is reported as -0.025.

Each target was assayed with CCn1cc(-c2ccnc3[nH]c(-c4cccc(CN(C)C)c4)cc23)c(-c2ccc(NC(=O)N(C)C)cc2)n1 in the same assay as above.
Method in brief: as §1
In the case of ORC2 (UniProt Q13416), the log2 fold change is reported as -0.002. Work on NIPSNAP3A (UniProt Q9UFN0) yielded a log2 fold change of 0.324. N6AMT1 (UniProt Q9Y5N5) showed a log2 fold change of -0.047. OTUD7B (UniProt Q6GQQ9) gave a log2 fold change of 0.017. MSH2 (UniProt P43246) gave a log2 fold change of 0.003. MRPL53 (UniProt Q96EL3) was tested, and the log2 fold change was 0.013. In the case of NFKBIE (UniProt O00221), the log2 fold change is reported as -0.07. For NCAPH2 (UniProt Q6IBW4), the log2 fold change was -0.032. MRPS18A isoform 2 (UniProt Q9NVS2) was tested, and the log2 fold change was 0.306 (active). For NOB1 (UniProt Q9ULX3), the log2 fold change was 0.274 (active). For NCAPG2 (UniProt Q86XI2), the log2 fold change was -0.139. Work on NUMB (UniProt P49757) yielded a log2 fold change of 0.055. With OARD1 (UniProt Q9Y530) the log2 fold change was -0.056. Target NF1 (UniProt P21359) has a log2 fold change of -0.035. NTMT1 (UniProt Q9BV86) gave a log2 fold change of 0.055. With MYD88 isoform 6 (UniProt Q99836) the log2 fold change was -0.009. With NUSAP1 (UniProt Q9BXS6) the log2 fold change was -0.399 (active). Work on MVB12A (UniProt Q96EY5) yielded a log2 fold change of 0.009. NAT1 (UniProt P18440) showed a log2 fold change of -0.149. In the case of MSH3 (UniProt P20585), the log2 fold change is reported as -0.025. With NCK1 (UniProt P16333) the log2 fold change was 0.067. Work on NGLY1 (UniProt Q96IV0) yielded a log2 fold change of 0.09. Work on NOA1 (UniProt Q8NC60) yielded a log2 fold change of -0.229. NUB1 (UniProt Q9Y5A7) was tested, and the log2 fold change was 0.008. NAA30 (UniProt Q147X3) showed a log2 fold change of -0.022. Target NUDT5 (UniProt Q9UKK9) has a log2 fold change of -0.267. NOSIP (UniProt Q9Y314) was tested, and the log2 fold change was -0.013. For MTFP1 (UniProt Q9UDX5), the log2 fold change was -0.421 (active). In the case of NFATC1 (UniProt O95644), the log2 fold change is reported as -0.118. MYOM1 (UniProt P52179) was tested, and the log2 fold change was -0.185. In the case of MTCH2 (UniProt Q9Y6C9), the log2 fold change is reported as -0.155. With PAK1 (UniProt Q13153) the log2 fold change was 0.013. In the case of NFATC2 (UniProt Q13469), the log2 fold change is reported as 0.011. In the case of NOC2L (UniProt Q9Y3T9), the log2 fold change is reported as -0.079. Work on NEK7 (UniProt Q8TDX7) yielded a log2 fold change of -0.13.
